Data reported in PubChem BioAssay (NCATS).
Values joined by “and” are separate entries in the source; they are usually repeats but may differ in a detail not shown here. Identical values can stand only once. Values without a mark were called inactive. Results filed as inconclusive are left out. A call without a number means that no potency is given here. Active and inactive are the calls of the source. Calls come from the whole dose curve; as a rule, active = well fitted curve in the direction sought with a large enough effect; inconclusive = small, poorly fitted or top-dose-only effect, or another doubt; inactive = no such curve, though single readings can be large; an effect the other way counts as inactive or inconclusive.

Experiments:
[1] = biological target: Cytochrome P450 2C9 (Homo sapiens) (UniProt P11712); assay: qHTS Assay for Inhibitors and Substrates of Cytochrome P450 2C9 (AID 883); note: nearly all actives have a fitted effect of over 60% in size; note: potency is the fitted concentration of half-maximal effect
In short: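 Human CYP2C9 (10nM) with Luciferin-H at 100uM (its KM) in 25mM KPO4; compound preincubated 10 min at 37C, then NADPH regeneration for 60 min at 37C. Luciferin read by luminescence after detection reagent; normalized to 57uM sulphaphenazole as full inhibition.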

[2] = biological target: Cytochrome P450 3A4 (Homo sapiens) (UniProt P08684); assay: qHTS Assay for Activators of Cytochrome P450 3A4 (AID 885); note: nearly all actives have a fitted effect of over 65% in size
In short: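 CYP3A4 activity: Luciferin-PPXE O-dealkylation, 25uM substrate, 200mM KPO4, RT throughout. Read-out is luciferase luminescence; higher values reflect activation.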

[3] = biological target: Cytochrome P450 2D6 (Homo sapiens) (UniProt P10635); assay: qHTS Assay for Inhibitors and Substrates of Cytochrome P450 2D6 (AID 891); note: nearly all actives have a fitted effect of over 60% in size; note: potency is the fitted concentration of half-maximal effect
In short: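 Luminescent read-out of luciferin formed by 5 nM human CYP2D6 demethylating 30 uM Luciferin-ME EGE (Km level) over 60 min at room temperature after NADPH regeneration addition. Data normalized to full inhibition by 1.43 uM quinidine.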

[4] = biological target: Cytochrome P450 2C19 (Homo sapiens) (UniProt P33261); assay: qHTS Assay for Inhibitors and Substrates of Cytochrome P450 2C19 (AID 899); note: nearly all actives have a fitted effect of over 60% in size; note: potency is the fitted concentration of half-maximal effect
In short: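 5 nM human CYP2C19 with 10uM Luciferin-H EGE (at KM) in 50mM KPO4, compound preincubated 10 min at 37C, then NADPH regeneration for 60 min at 37C. Luciferin read by luminescence after detection reagent; normalized to 57uM ketoconazole as full inhibition.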

Chain of Cytochrome P450 2C9 (Homo sapiens) (P11712 whole entry, looked up): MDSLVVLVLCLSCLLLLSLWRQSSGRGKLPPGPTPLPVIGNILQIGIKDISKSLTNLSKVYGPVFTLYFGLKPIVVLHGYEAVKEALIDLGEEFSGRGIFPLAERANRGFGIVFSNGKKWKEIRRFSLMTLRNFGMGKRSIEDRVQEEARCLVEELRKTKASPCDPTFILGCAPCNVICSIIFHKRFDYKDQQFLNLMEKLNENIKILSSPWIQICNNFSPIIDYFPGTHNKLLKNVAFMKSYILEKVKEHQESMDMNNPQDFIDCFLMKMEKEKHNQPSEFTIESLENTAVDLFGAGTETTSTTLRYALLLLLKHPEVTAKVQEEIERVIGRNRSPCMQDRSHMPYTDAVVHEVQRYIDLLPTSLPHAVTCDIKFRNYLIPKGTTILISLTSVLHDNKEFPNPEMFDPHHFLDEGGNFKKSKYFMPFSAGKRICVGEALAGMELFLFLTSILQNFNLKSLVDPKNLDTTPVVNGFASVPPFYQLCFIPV
Chain of Cytochrome P450 3A4 (Homo sapiens) (P08684 whole entry, looked up): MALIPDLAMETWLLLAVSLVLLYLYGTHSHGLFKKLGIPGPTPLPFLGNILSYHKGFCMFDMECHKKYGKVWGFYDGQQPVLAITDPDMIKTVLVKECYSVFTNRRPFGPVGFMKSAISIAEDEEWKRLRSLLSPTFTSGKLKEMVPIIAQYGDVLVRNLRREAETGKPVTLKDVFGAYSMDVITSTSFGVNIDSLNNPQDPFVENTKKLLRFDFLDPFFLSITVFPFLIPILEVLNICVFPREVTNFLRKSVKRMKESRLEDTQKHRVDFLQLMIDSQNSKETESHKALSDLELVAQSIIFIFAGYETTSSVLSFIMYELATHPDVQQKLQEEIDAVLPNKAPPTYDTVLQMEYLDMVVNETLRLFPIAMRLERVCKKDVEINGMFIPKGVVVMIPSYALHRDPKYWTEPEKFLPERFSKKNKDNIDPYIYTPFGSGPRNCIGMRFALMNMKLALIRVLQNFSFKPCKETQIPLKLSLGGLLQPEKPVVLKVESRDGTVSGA
Chain of Cytochrome P450 2C19 (Homo sapiens) (P33261 whole entry, looked up): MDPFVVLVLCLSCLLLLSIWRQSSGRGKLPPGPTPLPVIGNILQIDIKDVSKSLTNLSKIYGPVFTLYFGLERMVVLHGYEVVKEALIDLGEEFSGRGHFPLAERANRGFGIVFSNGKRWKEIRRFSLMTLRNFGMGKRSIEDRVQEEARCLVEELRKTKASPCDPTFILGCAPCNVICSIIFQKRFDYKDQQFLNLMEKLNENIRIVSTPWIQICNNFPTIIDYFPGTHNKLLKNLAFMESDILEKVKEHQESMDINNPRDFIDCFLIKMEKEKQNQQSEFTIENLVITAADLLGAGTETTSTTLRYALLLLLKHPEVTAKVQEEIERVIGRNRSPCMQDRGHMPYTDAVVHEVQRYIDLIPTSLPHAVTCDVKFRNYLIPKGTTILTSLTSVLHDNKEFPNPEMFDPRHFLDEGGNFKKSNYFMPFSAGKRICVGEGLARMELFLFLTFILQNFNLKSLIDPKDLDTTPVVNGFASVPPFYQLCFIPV
Chain of Cytochrome P450 2D6 (Homo sapiens) (P10635 whole entry, looked up): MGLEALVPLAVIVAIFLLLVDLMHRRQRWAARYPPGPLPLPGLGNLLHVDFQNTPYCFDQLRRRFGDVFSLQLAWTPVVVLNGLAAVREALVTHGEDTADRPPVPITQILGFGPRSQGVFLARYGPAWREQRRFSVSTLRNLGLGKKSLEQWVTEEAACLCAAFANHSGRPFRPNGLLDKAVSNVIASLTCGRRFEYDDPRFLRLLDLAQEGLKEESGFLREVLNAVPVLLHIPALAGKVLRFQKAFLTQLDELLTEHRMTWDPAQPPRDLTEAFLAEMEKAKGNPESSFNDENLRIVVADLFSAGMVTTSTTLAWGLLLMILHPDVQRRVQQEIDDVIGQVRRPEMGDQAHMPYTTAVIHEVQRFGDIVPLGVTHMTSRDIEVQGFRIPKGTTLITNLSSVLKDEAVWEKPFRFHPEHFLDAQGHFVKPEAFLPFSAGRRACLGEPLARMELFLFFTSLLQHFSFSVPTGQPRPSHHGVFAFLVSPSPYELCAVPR

SMILES	Potency [1]	activity change, positive = activation [2]	Potency [3]	Potency [4]
CC1CCC2C(=O)N3C(CCC(C)[C@@H]3c3ccc(Br)cc3)C(=O)N2C1c1ccc(Br)cc1 (stereo partly drawn)	3.16 µM (active)	-48.7% [at 11.4 µM]	inactive	
C=C/C1=C/Cc2ccccc2C(C[N+](=O)[O-])C(C(=O)OC)(C(=O)OC)C1 (stereo not drawn)	inactive	-46.3% [at 11.4 µM]	inactive	
CCCNC(=O)OC[C@@H]1O[C@H](CCO/N=C\c2ccc(C(=O)N3[C@H](c4ccc(C)cc4)[C@@H](C)CC[C@H]3C(=O)OC)cc2)C=C[C@@H]1Oc1ccc(OC)cc1	3.98 µM (active)	-51.6% [at 11.4 µM]		
C(#CC1C=CC2OC(c3ccccc3)OCC2O1)c1ccccc1 (stereo not drawn)	inactive	-40.5% [at 11.4 µM]	inactive	inactive
COC(=O)NC(c1cccc(C)c1)C(C(C)=O)C(=O)OC (stereo not drawn)	inactive	-34.6% [at 11.4 µM]	inactive	inactive
COC(=O)C1=C(C)N(Cc2ccccc2)[C@]23O[C@](C(=O)OC)(C(=O)N2C1c1ccccc1)C1C(=O)N(c2ccccc2)C(=O)C13 (stereo partly drawn)	inactive	-42.8% [at 11.4 µM] and -32.3% [at 11.4 µM]	inactive	inactive
COc1cccc(C2C(C)CCC3C(=O)N(C)C(C(C)C)C(=O)N32)c1 (stereo not drawn)	inactive	-59.1% [at 11.4 µM]	inactive	inactive
COC(=O)C1=C(C)N(Cc2ccccc2)c2c(C(=O)OC)c(C(=O)OC)c(C(=O)OC)c(=O)n2C1c1ccccc1 (stereo not drawn)	inactive	-58.7% [at 11.4 µM] and -55.1% [at 11.4 µM]	inactive	
COC(=O)NC(c1cccs1)C(C(C)=O)C(=O)OC (stereo not drawn)	inactive	-34.2% [at 11.4 µM]	inactive	
COC(=O)C/C=C/C(C)C(OCc1cccc(-c2ccccc2)c1)C1CCCCC1 (stereo not drawn)	inactive	-35.3% [at 11.4 µM]	inactive	
CC(=O)OCC1OC(c2cc(C)cc(C)c2)C=CC1OC(C)=O (stereo not drawn)	inactive	-86.4% [at 11.4 µM]	inactive	
CC(=O)Nc1ccc(C2C(C)CCC3C(=O)N4C(CCC(C)[C@@H]4c4ccc(NC(C)=O)cc4)C(=O)N32)cc1 (stereo partly drawn)	inactive	-34.4% [at 11.4 µM]	inactive	inactive
CCCCCCC1=Cc2cc(OC)c(OC)cc2C(C2(C(=O)OCC)CCCC2=O)O1 (stereo not drawn)	inactive	-36.1% [at 11.4 µM]	inactive	inactive
CC(=O)OCC1OC(C#CCC2CCCCC2)C=CC1OC(C)=O (stereo not drawn)	inactive	-56.3% [at 11.4 µM]	inactive	inactive
COC(=O)C1=C(C)N(Cc2ccccc2)[C@]23O[C@](C(=O)OC)(C(=O)N2C1c1ccccc1)C(C(=O)OC)=C3C(=O)OC (stereo partly drawn)	inactive	-58% [at 11.4 µM]	inactive	1.58 µM (active)
COC(=O)C/C=C/C(C)C(OCc1cccc(Br)c1)C(C)C(OC)C1CCCCC1 (stereo not drawn)	2.51 µM (active)	-58% [at 11.4 µM]	inactive	
COCOc1cc(OC)ccc1C(=O)/C=C\c1ccc2c(c1)OCO2	2.51 µM (active)	-101% [at 11.4 µM]	3.98 µM (active)	
CCCCCCCC#Cc1ccccc1/C=N/S(=O)C(C)(C)C (stereo not drawn)	inactive	-47.5% [at 11.4 µM]	inactive	inactive
C=CC[C@@H]1C=C[C@@H](O/N=C\c2ccc(C(=O)N3[C@H](c4ccc(C)cc4)[C@@H](C)CC[C@H]3C(=O)OC)cc2)[C@@H](CO)O1	3.98 µM (active)	-42.6% [at 11.4 µM]		
CC[C@@H](c1ccccc1)n1c(=O)n2n(c1=O)[C@H]1[C@H](O)[C@H]3O[C@@H]3/C(=N/OC/C=C(\C)CCC=C(C)C)[C@@H]1CC2	inactive	-40.3% [at 11.4 µM]		
COc1ccc(OC2C=CC(c3ccccc3)OC2CO)c(C(C)=O)c1 (stereo not drawn)	inactive	-57.7% [at 11.4 µM]	inactive	inactive
COc1ccc(-c2ccccc2C2NC(C(=O)O)CCC2C)cc1 (stereo not drawn)	inactive	-42% [at 11.4 µM]	inactive	inactive
COC(c1ccccc1)C(C)C(OC)C(C)C(OC)C(C)C(C)=O (stereo not drawn)	inactive	-36.1% [at 11.4 µM]	inactive	inactive
